# Compound activity as filed in PubChem BioAssay.
# The list is not random: actives were taken first. Their share in the collection is about 3.2%.
# LGR2 inh: inhibitors of bursicon-induced Drosophila LGR2 receptor cAMP signaling | HEK293 LGR2, CRE-luciferase, bursicon-stimulated, 4 h | inhibition, % at 9.99 µM | 0.35% of 380,000 active | AID 720647;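 active = drop in luminescence signal, shown as inhibition above about 50% in the replicate tests, limit read from the data, passing the limit was not always enough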;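 note: agonist challenge used bursicon conditioned medium at about half maximal strength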
# PAX8 inh HTS: inhibitors of PAX8 transcriptional activity in RMG-I cells. inhibition, % at 12.6 µM. AID 652154. RMG-I TPO-luciferase reporter, SteadyGlo, 24 h. 1.2% of 360,000 active;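 active = mean replicate inhibition at least 60% with every replicate also reaching 60%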;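 note: luciferase light reporting Pax8 driven TPO promoter activity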
# EWS-Fli block: blocks EWS/Fli oncoprotein-driven transcription; A673 NR0B1-luciferase reporter, viability-normalised; inhibition, % at 12.6 µM; 0.67% of 350,000 active; AID 651661;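 active = mean inhibition of at least 50% after viability correction, with every replicate also passing that limit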;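 note: firefly luciferase signal divided by Alamar Blue viability fluorescence both relative to DMSO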
# TWEAK Fn14 block: inhibitors of TWEAK-Fn14 interaction signaling | TWEAK-stimulated Fn14 reporter cells, luciferase luminescence, 8 h | inhibition, % at 10 µM | 2% of 360,000 active; in the data active = inhibition above about 50%
# TROY NFkB inh: blocks TROY-dependent signaling in reporter cells; AID 1347056; Q293 LMP1-TROYcd NF-kB luciferase reporter, 4 h; 0.98% of 360,000 active; inhibition, % at 10 µM;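 active = compounds whose plate-normalised and pattern-corrected inhibition of the luciferase reporter signal at the single screening dose is 50% or more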
# EBV LMP1 NFkB: inhibitors of Epstein-Barr LMP1-induced NF-kappaB reporter; LMP1-induced NF-kappaB luciferase reporter cells, luminescence; inhibition, % at 12.5 µM; 0.69% of 350,000 active; in the data active = inhibition above about 41%
# DNA binder FP: DNA binding small molecules. shares compounds with EWS-Fli block. salmon sperm DNA acridine orange fluorescence polarization. AC35, µM (titrated, usually from 68 µM). 2% of 640 active. AID 720586;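 active = fitted curve reaches a 35% signal fall AC35 below twice the sample's top valid tested dose, actives reach about 48 µM in these data; inactive = the rest, including activity in the rising direction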;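 note: lower polarization ratio signals compound binding to DNA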
# A number is an active result; 0 = inactive; ? = inconclusive; - = not tested or not shown.
SMILES,LGR2 inh,PAX8 inh HTS,EWS-Fli block,TWEAK Fn14 block,TROY NFkB inh,EBV LMP1 NFkB,others
C[C@@H]1CN([C@@H](C)CO)C(=O)c2c(c3ccccc3n2C)-c2ccccc2CO[C@H]1CN(C)C(=O)Oc1ccccc1,0,0,0,-,-,-,
CC(C)c1oc(=O)cc2c1[C@@H](O)[C@H]1OC(=O)[C@@]3(C)CC[C@@H](O)[C@@]2(C)C13 (some centres undefined),67,0,62,0,0,0,DNA binder FP=0
COCCN1C(=O)/C(=C/c2c(OC)cc(OC)cc2OC)C(=O)N(c2ccccc2)C1=O,0,0,0,70,0,0,
O=C(Cc1ccccn1)N1CCCCN2[C@H](CO)[C@@H](c3ccc(C#Cc4ccccc4)cc3)[C@@H]2C1,0,0,0,-,-,-,
CCC(C)(O)C(=O)OC1C(=O)OC2CC3C(C)=CC(O)C(O)C3(C)C3C4(O)OCC23C1C(C)C4O (centres undefined),0,-,0,92,0,-,
Cc1ccccc1-c1ccc([C@H]2[C@H]3CN(C(=O)Cc4ccccn4)CCCCN3[C@H]2CO)cc1,0,0,0,-,-,-,
O=C(Nc1ccc(OC(=O)N2CCCCC2)cc1)N1CCOCC1,0,0,76,94,85,0,DNA binder FP=0
O=C(Cc1ccncc1)N1CCCCN2[C@@H](CO)[C@@H](c3ccc(C#CC4(O)CCCC4)cc3)[C@@H]2C1,0,0,-,-,-,-,
CC12CCC(O)CC1CCC1C2CCC2(C)C(C3=CC(=O)OC3)CCC12O (centres undefined),86,106,67,85,51,45,DNA binder FP=0
C[C@H]1[C@@H](OS(=O)(=O)O)C[C@@H]2C[C@H]([C@@H](O)c3cc(=O)[nH]c(=O)[nH]3)NC3=NC[C@H]1N32,-,-,-,60,0,72,
CCCN1[C@@H]2c3ccc(-c4ccc(F)cc4)c(=O)n3C[C@H]1[C@H](CO)[C@H]2C(=O)OC,0,0,0,-,-,-,
Cc1ccc(OC(=O)N(C)C[C@H]2OCc3ccccc3-c3c(n(C)c4ccccc34)C(=O)N([C@H](C)CO)C[C@H]2C)cc1,0,0,-,-,-,-,
Nc1c(C(=O)OCC2CCCO2)c2nc3ccccc3nc2n1Cc1cccs1 (centres undefined),-,-,-,0,68,0,
COC(=O)C1=C(c2ccc(F)cc2OCc2ccccc2)C[C@@H]2CC[C@H]1N2C(=O)N1CCCCC1,0,0,0,0,0,0,
O=C(Nc1ccccc1)c1cccn(Cc2ccccc2)c1=O,0,0,0,0,0,0,
COC(=O)[C@@H]1[C@@H](CO)[C@@H]2Cn3c(ccc(-c4ccccc4)c3=O)[C@H]1N2CC1CCOCC1,0,0,0,-,-,-,
COc1cc(OC)c(OC)cc1CN1CCN(C(=O)Cc2ccccc2)CC1,0,0,0,97,0,0,
CCN1[C@@H]2Cn3c(ccc(-c4cccc(C(=O)N(C)C)c4)c3=O)[C@H]1[C@@H](C(=O)OC)[C@@H]2CO,0,0,0,-,-,-,
CCOC(=O)[C@]12Cc3ccc(C)cc3[C@H]1N(C1CCCCC1)C(=O)c1ccccc12,53,82,59,92,51,-,DNA binder FP=0
Cc1cc(N(CCCl)CCCl)ccc1C=NNC(=O)Cc1cc(=O)oc2cc(O)ccc12,0,0,0,0,0,0,
C[C@@H]1O[C@@H](O[C@H]2C[C@@H](O)[C@]3(CO)[C@@H]4C(CC[C@]3(O)C2)[C@@]2(O)CC[C@H](C3COC(=O)C3)[C@@]2(C)C[C@H]4O)[C@H](O)[C@H](O)[C@H]1O (some centres undefined),73,86,72,53,0,53,DNA binder FP=0
CC1=C2C[C@H]3[C@@H](CC=C4C[C@@H](O)CC[C@@]43C)[C@@H]2CC[C@]12O[C@@H]1C[C@H](C)CN[C@@H]1C2C (some centres undefined),-,0,0,-,-,-,
CCN(CC)C(=O)Cn1cc(/C=C2\C(=O)NC(=O)N(c3ccccc3F)C2=O)c2ccccc21,0,0,0,66,0,0,
COc1cccc(-c2ccc([C@@H]3[C@H](CO)N4CCCCN(C(=O)Cc5ccncc5)C[C@@H]34)cc2)c1,0,0,-,-,-,-,
C[C@]12CC[C@H](O)C[C@H]1CC[C@@H]1[C@@H]2CC[C@]2(C)[C@@H](C3=CC(=O)OC3)CC[C@]12O,84,113,67,75,0,78,DNA binder FP=0
SMILES,LGR2 inh,PAX8 inh HTS,EWS-Fli block,TWEAK Fn14 block,TROY NFkB inh,EBV LMP1 NFkB,others
O=C(O)[C@H]1[C@H](CO)[C@H]2Cn3c(ccc(-c4ccc(F)cc4)c3=O)[C@@H]1N2CC1CCCC1,0,0,0,-,-,-,
COC1C(O)C(C)OC(OC2C(Oc3cccc4c(O)c5c(=O)oc6ccc(C)c7c(=O)oc(c34)c5c67)OC(C)C(O)C2O)C1O (centres undefined),0,-,69,0,0,0,DNA binder FP=0
Nc1ccccc1-[n+]1c(-c2ccccc2)cc(-c2ccccc2)cc1-c1ccccc1,0,?,0,0,0,0,
Cc1cccc(C)c1-n1nnnc1C(CCc1ccccc1)N1CCC2(CC1)C(=O)NCN2c1ccccc1 (centres undefined),0,0,0,0,67,-,
Cc1ccc(OC(=O)N(C)C[C@@H]2OCc3ccccc3-c3c(n(C)c4ccccc34)C(=O)N([C@@H](C)CO)C[C@H]2C)cc1,0,98,0,-,-,-,
COC(=O)[C@H]1[C@H](CO)[C@H]2Cn3c(cccc3=O)[C@@H]1N2CCc1ccccc1,0,-,0,-,-,-,
COCCCNC(=O)c1c(N)n(Cc2ccco2)c2nc3ccccc3nc12,0,0,0,0,0,-,
O=C(N/N=C/c1c(O)n(Cc2ccc(F)cc2)c(=O)[nH]c1=O)c1ccccc1,0,0,0,0,0,0,
COc1ccc(-c2cc(-c3ccccc3)[n+](C)c(-c3ccccc3)c2)cc1,0,87,0,0,0,0,
COc1ccc(CC2C(=O)N(c3ccccc3)C(=O)N(c3ccccc3)C2=O)c(OC)c1,-,-,-,0,0,0,
CC(C)(C)n1cccc1/C=C1\C(=O)NC(=O)N(c2ccccc2)C1=O,0,0,-,0,0,0,
C[C@]12CC[C@H](O)C[C@H]1CC[C@@H]1[C@@H]2C[C@@H](O)[C@]2(C)[C@@H](C3=CC(=O)OC3)CC[C@]12O,80,104,81,56,0,68,DNA binder FP=0
C=C1C(=O)OC2C1CCC(C)C1(O)C=CC(=O)C21C (centres undefined),0,-,62,66,0,0,DNA binder FP=0
Cc1cccc(N2C(=O)NC(=O)/C(=C\C=C\c3ccco3)C2=O)c1,0,0,67,0,0,0,
Cn1cccc1/C=C1\C(=O)NC(=O)N(Cc2ccco2)C1=O,0,0,-,0,0,0,
Cc1ccccc1-c1ccc([C@H]2[C@@H](CO)N3CCCCN(C(=O)Cc4ccccn4)C[C@@H]23)cc1,0,0,0,-,-,-,
COC1C(O)C(C)OC(OC2CCC3(C)C(CCC4C3C(O)CC3(C)C(C5=CC(=O)OC5)CCC43O)C2)C1O (centres undefined),90,108,51,86,55,57,DNA binder FP=0
CCC1CN2CCc3cc(OC)c(OC)cc3C2CC1CC1NCCc2c1[nH]c1ccc(O)cc21 (centres undefined),100,101,0,99,85,83,
COC(=O)[C@@H]1[C@@H](CO)[C@@H]2Cn3c(ccc(/C=C/c4ccccc4)c3=O)[C@H]1N2C(=O)C1CC1,0,-,0,-,-,-,
Cc1ccc(-c2cc(-c3ccccc3)cc(-c3ccccc3)[n+]2-c2ccc(C(=O)O)cc2)cc1,0,0,0,0,0,0,
